Data as given in ChEMBL document CHEMBL3988442, “University of Dundee, Small-Polar-MMV Screening Library” (2021).

Each molecule was assayed against AMP-activated protein kinase, AMPK (Homo sapiens) (UniProt P54646+O43741+P54619+Q9UGJ0+Q9Y478+Q13131+Q9UGI9) (assay: AMP-dependent Kinase enzyme assay. An in vitro enzyme assay that detects ADP turnover that is directly proportional to AMPK activity. This uses naive AMPK that is activated during the assay with MK-8722). Conditions: 30 µM.
Format: functional
Design: scale not given: direction of the effect not stated beside the values

| Compound | Percent Effect |
| --- | --- |
| CCCN(CCc1ccccn1)C(=O)Cn1cc(C)cn1 | 3.83% |
| Nc1ccnc(N2CCC(c3nccn3CC3CC3)CC2)n1 | -3.62% |
| O=S(=O)(NCc1ccnc(-n2ccnc2)c1)c1cncc(F)c1 | -5.49% |
| CC(=O)Nc1ccc(CNC(=O)CNCc2snnc2C)cc1 | -1.84% |
| Cc1cc(C)c2cc(C(=O)N3CCNC(=O)C3)[nH]c2c1 | 1.52% |
| O=C(O)CC(CC(=O)N(Cc1ccsc1)C1CC1)c1cccs1 (stereo not given) | -2.55% |
| CCc1ccccc1OCCN(C)C(=O)CN1CCCC1 | -130% |
| Cc1cnn(C2CCCN(C(=O)c3cc(-c4ccccc4C)n[nH]3)C2)c1 (stereo not given) | 1.68% |
| CCN(CC)S(=O)(=O)CC(=O)Nc1ccsc1 | 2.3% |
| CCS(=O)(=O)NCC(=O)N1CCC(c2cc3ccccc3[nH]2)CC1 | 6.95% |
| COCCCNC(=O)Nc1c(C)cccc1C(C)C | 7.47% |
| CCOc1cc(NC(=O)N2CCOC3(CCC3)C2)ccc1C | -1.23% |
| O=C(c1ccc(-n2cnnc2)cc1Cl)N1CCCC2(CCNC2)C1 (stereo not given) | 0.724% |
| CCC(C(=O)NCCc1nc(C)cc(C(F)(F)F)n1)n1cccn1 (stereo not given) | -8.03% |
| CC(=O)NCC(=O)N1CCCC(C(=O)c2ccc(C(C)(C)C)cc2)C1 (stereo not given) | 7.51% |
| COc1ccc(-c2cnc(CN(CC(N)=O)C3CCCC3)o2)cc1 | -2.59% |
| O=C(Nc1ccc2c(c1)C(=O)NC2=O)c1ccc(Cl)s1 | -3.34% |
| CN(C)CC(O)Cn1cc(NCc2ccc(Br)cc2)cn1 (stereo not given) | -39.9% |
| CC(C)[C@@H]1CN(C(=O)CCc2ccc(F)cc2)C[C@H]1C(=O)O | -1.24% |
| CS(=O)(=O)C1(CNCc2cccc(-n3cccn3)c2)CCOCC1 | 3.19% |
